Screening data as filed in PubChem.
BoNT A protease = blocks Botulinum neurotoxin A light chain protease; multiplex microsphere protease substrate cleavage, flow cytometry; inhibition, % at 10 µM; 360,000 compounds, 0.17% hits; note: plate controls were buffer without enzyme for full effect and enzyme alone for no effect
MazF activator = increases E. coli MazEF RNase cleavage of RNA. 350,000 compounds, 0.32% hits. FAM/BHQ RNA-DNA oligo cleavage fluorescence, 5 h. AID 504720. activation, % at 20 µM; in the data active = activation above about 50%
Autofluor counter = compound fluorescence in toxin protease inhibitor counterscreen; AID 624483; compound autofluorescence counterscreen, microsphere flow cytometry; hits give high values; 360,000 compounds, 3.1% hits; fluorescence intensity (concentration not given with the values); in the data active = fluorescence intensity above about 16000; inconclusive = no clear call, values can overlap the other calls
Anthrax LF inh2 = inhibitors of Bacillus anthracis lethal factor protease; P15917; multiplex microsphere protease cleavage assay, LF; inhibition, % at 10 µM; 360,000 compounds, 0.12% hits; note: plate controls were buffer without enzyme for full effect and enzyme alone for no effect
BoNT F protease = inhibitors of Botulinum neurotoxin F light chain protease; inhibition, % at 10 µM; Multiplex microsphere protease cleavage assay, flow cytometry; 360,000 compounds, 0.22% hits; in the data active = inhibition above about 35%, passing the limit was not always enough; inconclusive = no clear call, values can overlap the other calls; note: plate controls were buffer without enzyme for full effect and enzyme alone for no effect
Vc quorum ag = quorum light induction in luxS cqsA deficient V. cholerae; activation, % at 18.7 µM; 350,000 compounds, 0.16% hits; V. cholerae BH1578 lux reporter, luminescence, 6 h; AID 588436; in the data active = activation mostly above about 9.7%, no sharp cut-off; inconclusive = no clear call, values can overlap the other calls; inactive = mostly below about 3.7%
An asterisk follows results filed as active; i = inactive; u = inconclusive; x = not tested or not shown. Sampled rows, rich in hits. Any-hit rate of the full collection: about 3.9%. Cut-off read from the data, not from the text of the source, unless noted: active = inhibition above about 30%; inconclusive = no clear call, values can overlap the other calls; inactive = below that.

SMILES	BoNT A protease	MazF activator	Autofluor counter	Anthrax LF inh2	BoNT F protease	Vc quorum ag
CCCCOC(=O)Nc1nnc(COc2ccccc2)s1	-2	5	16850*	-4	0	0
Cc1cc(O)c(C(C)C)cc1NC1=NS(=O)(=O)c2ccccc21	-1	9	16315*	-2	-3	i
COc1ccc(NC(=O)[C@@H]2CCCN2S(=O)(=O)c2ccc(Cl)cc2)cc1	-1	5	3209	-2	-11	i
Cc1nc2ccc(Cl)cc2nc(C)/c1=N\O	0	-2	2982	5	-6	-1
CC1CCCN(C(=O)C(=O)c2cn(CC(=O)N3CCCCCC3)c3ccccc23)C1 (stereo not given)	35*	5	7036	28	13	2
Cc1ccc(C)c2[nH]c(=O)c(CN(CC3CCCO3)C(=O)NC3CCCCC3)cc12 (stereo not given)	u	-6	19956*	0	0	i
COc1ccc(N2CCN(C(=O)COC(=O)CCc3ccccc3)CC2)cc1	-4	3	8188	1	-7	7
Cc1ccccc1NC1=NS(=O)(=O)c2ccccc21	-1	-1	5293	-4	-5	-7
COc1ccc(OC)c(C(=O)CCCCC(=O)c2cc(OC)ccc2OC)c1	0	-2	4217	-11	-13	1
C#CCOc1ccc(/C=C2/C(=O)N(c3cccc(C(=O)O)c3)N=C2C)cc1OC	0	9	3037	2	35*	-1
O=C(O)c1ccc(-n2nc(C(F)(F)F)c3c2-c2ccoc2CC3)cc1	-6	3	21579*	1	-6	i
Cc1ccc(C(=O)Nc2c3c(nn2C(C)(C)C)CS(=O)(=O)C3)cc1C	-2	-2	20652*	-1	-2	0
CC1CCN(c2cc(C#N)c(C#N)cc2[N+](=O)[O-])CC1	-1	10	23005*	0	-3	i
CN(C)c1ccc(NC(=O)c2cn(-c3ccccc3)nc2-c2cccs2)cc1	0	18	6416	-3	-22	0
CCS(=O)(=O)N1Cc2cc(C(=O)N(C)C)nc(-c3cccc(-c4ccc(F)cc4)c3)c2[C@H]1CCO	0	x	6069	-8	3	x
Cc1c(C(=O)N2CCc3ccccc32)oc2c1C(=O)CC(C)(C)C2	2	2	23325*	0	1	0
COc1cc2c(cc1OC)CN(C(C)C(=O)Nc1ccc(NC(C)=O)cc1)CC2 (stereo not given)	-4	14	17392*	-5	-8	i
O=C(O)c1cccc(Sc2cc(Cl)ccc2C(=O)O)c1	0	1	3034	-3	-10	-1
COc1ccc(C2(C)NC(=O)N(CC3CCCCC3)C2=O)cc1 (stereo not given)	0	4	6165	1	4	i
O=C(N1CCN(c2ccccc2)CC1)C(F)(F)C(F)(F)F	0	-1	19895*	-4	0	i
COc1cc(/C=C/C(=O)Nc2cccc(S(=O)(=O)NC3=NCCCCC3)c2)ccc1OCC#N	1	-10	u	0	u	i
Cc1ccc(S(=O)(=O)c2nc(C(C)(C)C)oc2N2CCOCC2)cc1	0	-7	16379*	1	-2	i
O=C(COc1ccc(NC(=O)c2ccccc2)cc1)c1ccccc1	x	10	x	x	x	i
C[C@@H](NC(=O)[C@@H]1CCCN1C(=O)[C@@H]1CCCN1)c1ccccc1	1	x	5670	-7	5	x
CC(=O)/C(=N/Nc1cccc(Cl)c1)N1CCOCC1	0	3	3783	1	-12	i
SMILES	BoNT A protease	MazF activator	Autofluor counter	Anthrax LF inh2	BoNT F protease	Vc quorum ag
Cc1ccc(CNC(=O)CSc2nc3ccccc3c(=O)n2CC2CCCO2)cc1 (stereo not given)	-1	5	6188	-1	-10	-4
c1ccc(C[C@H]2CN=C(Nc3ccccc3)N2CC2CCCC2)cc1	-1	x	4445	-7	-1	x
CCCn1c(SCC(=O)Nc2nc(C)cs2)nnc1-c1cccnc1	-1	10	3482	1	-11	-1
CCOc1ccc2c(c1)S/C(=C\c1cccs1)C(=O)N2	0	77*	3182	-8	6	0
CCn1cc(Cl)c(C(=O)N2N=C3/C(=C/c4cccs4)CCCC3C2c2cccs2)n1 (stereo not given)	0	7	23292*	0	-4	i
Cc1cnc2ccc(F)cc2c1	1	x	5584	-5	2	x
CC1(C(=O)NC2CCCCCCC2)CCC(=O)N1Cc1cccs1 (stereo not given)	0	-1	16346*	-2	2	0
Cc1cccc(-c2n[nH]c(=S)n2Cc2ccccc2)c1	-1	-3	3630	1	-10	i
C=CCn1c(SCC(=O)N2CCCCC2)nc(O)cc1=O	-1	-7	13208	-2	-16	0
CN1C(=O)NC(=O)[C@]2(Cc3ccccc3N3CCN(c4ccccc4)CC32)C1=O (stereo not given in full)	-2	4	16912*	-2	-1	i
O=C1C(=O)c2ccc(-c3ccccc3)cc2-c2ccccc21	0	9	16446*	-1	0	i
CCc1c(C)sc(NC(=O)c2cc(-c3ccco3)on2)c1C#N	1	5	23332*	1	-1	i
C(#Cc1ccccc1)C[N+]1(CC#Cc2ccccc2)CCCCC1	-2	57*	4625	-4	-2	-2
O=C(c1cc(Cl)nc2ccccc12)N1CCN(S(=O)(=O)c2cccc(C(F)(F)F)c2)CC1	0	1	4420	4	13	-1
COc1ccc(N2CCN(C(=O)CN3C(=O)NC4(CCCCCC4)C3=O)CC2)cc1	x	7	x	x	x	-1
CCOC(=O)c1c(-c2ccc(C)o2)csc1NC(=O)CN1CCCCC1	0	2	4732	-5	-7	5
CN1CC(c2ccc(C#N)cc2)C2(COc3ccccc3C2=O)C12C(=O)Nc1ccccc12 (stereo not given)	6	4	19424*	-7	8	i
CCN1CCN(Cc2ccc(OCc3ccccc3)cc2)CC1	4	-15	20089*	-7	3	i
CC1(C)NC(=O)N(CC(O)CN2CCCCC2)C1=O (stereo not given)	u	-3	19639*	1	1	i
COc1ccc(CN2CC(C(=O)NCCc3ccc(C)cc3)CC2=O)cc1 (stereo not given)	1	4	20337*	-1	2	0
CC1(C)Cc2c(c(=S)nc(-c3ccccc3)n2CCO)CO1	0	0	4824	0	-13	i
COC(=O)c1sccc1-c1ccc(/C=N/OC(=O)c2cccs2)o1	2	3	3295	4	u	-1
Cc1ccc(N2C(=O)NC(=O)C3(Cc4ccccc4N4CCCC43)C2=O)cc1 (stereo not given)	u	-2	19892*	2	2	2
Cc1cc(NC(=O)CSc2nnc3ccccn23)no1	-5	2	17051*	-4	15	-1
